Reference: PubChem BioAssay

Assay: compound effects on differentiated 3T3-L1 adipocyte viability – cell-based, 3T3-L1 adipocytes, calcein-AM fluorescence, 48 h, basal, profiling panel (AID 1163)
Conditions: 3T3-L1 adipocytes viability, higher = more signal
Further: test concentration not given here.

Going from CC(C)(C)OC(=O)CC[C@@]12N=C(c3ccc(OCCCO)cc3)O[C@@H]1c1ccccc1N(CCS(=O)(=O)c1ccccc1)C2=O to CC(C)(C)OC(=O)CC[C@]1(C(=O)NCC(O)CO)COC(c2ccc(OCCCO)cc2)=N1 (stereo partly drawn), the z-score falls from 0.828 to -0.388.

In the case of C=CC[C@@]1(C(N)=O)N=C(c2ccc(OCCCO)cc2)O[C@@H]1c1ccccc1CN=[N+]=[N-], the z-score is reported as 1.69.

Assay: compound effects on hepatocellular carcinoma cell viability – HepG2, calcein-AM fluorescence, 48 h, basal, profiling panel (AID 1164)
Conditions: higher = more signal

First: COCCOC(=O)N1C(=O)[C@@]2(c3cc(C#Cc4ccc(OC)cc4)ccc31)[C@H](C(N)=O)[C@H]1C(=O)O[C@H](c3ccccc3)[C@H](c3ccccc3)N1[C@@H]2c1ccccc1OCCO
Second: COCCOC(=O)N1C(=O)[C@@]2(c3cc(C#Cc4ccc(OC)cc4)ccc31)[C@H](c1ccc(O)cc1)N1[C@H](c3ccccc3)[C@H](c3ccccc3)OC(=O)[C@H]1[C@@H]2C(=O)NC[C@H](O)c1ccccc1
The z-score of the first is lower: -1.76 for the first, -0.55 for the second.

First: C=CCN1C(=O)[C@@]2(O[C@@H](CCO)[C@H]([Si](C)(C)c3ccc(OC)cc3)[C@H]2C)c2cc(NC(=O)c3ccc(OC)cc3)ccc21
Second: COc1ccc([Si](C)(C)[C@H]2[C@H](CCO)O[C@@]3(C(=O)N(C)c4c(Br)cc(C)cc43)[C@@H]2C)cc1
The z-score of the first is higher: -4.47 for the first, -4.77 for the second.

First: COC(=O)[C@@]1(Cc2ccc(F)cc2)[C@@H]2[C@@H](CC(=O)[C@H]2CC(=O)C(=O)N(C)C)CN1C(=O)c1ccccc1
Second: COC(=O)[C@@]1(Cc2ccc(F)cc2)[C@H]2c3cc(C(=O)N4CCCC4)n(Cc4cc(C)n(C)n4)c3C[C@H]2CN1C(=O)c1ccccc1
The z-score of the first is lower: 0.27 for the first, 0.499 for the second.

First: O=C1C2C=CC(C(O)c3ccc(F)cc3)N(Nc3ccccc3F)C2C(=O)N1c1ccccc1 (stereo not drawn)
Second: COc1ccc(C(O)C2C=CC3C(=O)N(c4ccccc4)C(=O)C3N2Nc2ccccc2F)cc1OCc1ccccc1 (stereo not drawn)
The z-score of the first is lower: -1.47 for the first, -0.561 for the second.

Going from C=CCN(Cc1ccccc1)C(=O)C(c1cccs1)N(CCOCCO)C(=O)/C=C\C(=O)O (stereo not drawn) to C=C(CCCC)/C(=C/C[C@@H](OC(C)=O)c1ccccc1OCCO)c1cnc2ccccc2c1, the z-score falls from 0.849 to -0.749.

Compared with COc1cc2c(cc1OC)CN(C(=O)[C@@H]1[C@H]3C(=O)O[C@H](c4ccccc4)[C@H](c4ccccc4)N3[C@H](c3ccc(O)cc3)[C@@]13C(=O)Nc1ccc(C#CC4(O)CCCCCC4)cc13)CC2, O=C1O[C@H](c2ccccc2)[C@H](c2ccccc2)N2[C@H]1[C@@H](C(=O)Nc1nc3ccccc3s1)[C@]1(C(=O)Nc3ccc(C#CC4(O)CCCCCC4)cc31)[C@H]2c1ccc(OCCO)cc1 is lower in z-score: 1.37 for the first, -0.318 for the second.

Going from COCCOC(=O)N1C(=O)[C@@]2(c3cc(C#CC4=CCCCC4)ccc31)[C@H](C(=O)Nc1nc3ccccc3s1)[C@H]1C(=O)O[C@H](c3ccccc3)[C@H](c3ccccc3)N1[C@@H]2c1ccccc1OCCO to C=CCNC(=O)[C@H]1[C@@H]2C(=O)O[C@@H](c3ccccc3)[C@@H](c3ccccc3)N2[C@@H](c2ccccc2OCCO)[C@]12C(=O)Nc1ccc(C#CC3=CCCCC3)cc12, the z-score falls from -0.789 to -4.21.

Compared with CN(C)C(=O)[C@]1(Cc2ccccc2CN=[N+]=[N-])N=C(c2ccc(OCCCO)cc2)O[C@@H]1c1ccccc1CN=[N+]=[N-], C=CC[C@@]1(C(N)=O)N=C(c2ccc(OCCCO)cc2)O[C@@H]1c1ccccc1CN=[N+]=[N-] is lower in z-score: 0.309 for the first, 0.0287 for the second.

Compared with COc1ccc([C@H]2OC[C@@H]3CC4(CC=CC4)C(=O)N32)cc1, COC(=O)[C@@]1(Cc2ccc(OC)cc2)[C@H]2c3cc(C(=O)N4CCCC4)n(Cc4ccccc4)c3C[C@H]2CN1C(=O)c1ccccc1 is lower in z-score: -0.0409 for the first, -0.331 for the second.

First: CCCC[C@@H]1C[C@H]1[C@@H](NC(=O)c1ccco1)c1ccc(C(=O)OC)cc1
Second: COCCCNC(=O)C1N=C(c2ccc(OCCCO)cc2)N(c2ccccc2)O1 (stereo not drawn)
The z-score of the first is lower: -0.998 for the first, -0.393 for the second.

First: O=C1C[C@]2(c3ccc([N+](=O)[O-])cc3)C(=O)N(CCN3CCOCC3)c3cc(CO)ccc3[C@H]2N1C1CCCCC1
Second: Cc1ccc(S[C@]2(C(=O)NCCN3CCOCC3)CC(=O)N(Cc3ccccc3Cl)[C@@H]2c2ccc(CO)cc2)cc1
The z-score of the first is higher: 1.87 for the first, -0.0334 for the second.

Compared with O=C(O)[C@@]1(CCS(=O)(=O)c2ccccc2)COC(c2ccc(OCCCO)cc2)=N1, CC(C)(C)OC(=O)CC[C@@]12N=C(c3ccc(OCCCO)cc3)O[C@@H]1c1ccccc1N(CCS(=O)(=O)c1ccccc1)C2=O is higher in z-score: -0.0551 for the first, 0.116 for the second.

Compared with CC(=O)NCCCC[C@@H]1NC(=O)[C@@H]2C[C@H](C(=O)NCCCCN(C)C)[C@H](c3cccc(OCCO)c3)N2C1=O, C=CCOC(=O)[C@H]1[C@@H]2C(=O)O[C@@H](c3ccccc3)[C@@H](c3ccccc3)N2[C@@H](c2ccc(OCCOC(=O)[C@@H]3C[C@@H]4C(=O)N5CCC[C@H]5C(=O)N4[C@@H]3c3cccc(OCCO)c3)cc2)[C@]12C(=O)Nc1ccccc12 is lower in z-score: -0.506 for the first, -0.786 for the second.

Compared with O=C1NC(=O)C2C1C=CC(C(O)C(c1ccccc1)c1ccccc1)N2Nc1ccc(Cl)cc1Cl (stereo not drawn), CC(C)c1ccc(NN2C(C(O)C(c3ccccc3)c3ccccc3)C=CC3C(=O)N(c4ccccc4)C(=O)C32)cc1 (stereo not drawn) is higher in z-score: -2.7 for the first, -0.0211 for the second.

Going from COC(=O)C(CC#Cc1ccc2c(c1)[C@]1(C(=O)N2)[C@H](c2ccc(O)cc2)N2[C@H](c3ccccc3)[C@H](c3ccccc3)OC(=O)[C@H]2[C@@H]1C(=O)Nc1nc2ccccc2s1)C(=O)OC to C=CCOC(=O)[C@@H]1[C@H]2C(=O)O[C@H](c3ccccc3)[C@H](c3ccccc3)N2[C@H](c2ccc(OCCOC(=O)[C@@H]3C[C@@H]4C(=O)N[C@@H](Cc5ccccc5)C(=O)N4[C@@H]3c3ccc(O)cc3)cc2)[C@@]12C(=O)Nc1ccc(I)cc12, the z-score falls from 1.47 to 0.1.

Going from COc1cc(CO)cc(I)c1O[C@H]1C=C(C(=O)NCCO)C[C@@H](N(CCN2CCOCC2)C(=O)C2CCOC2)[C@@H]1O (stereo partly drawn) to COC(=O)[C@@]1(Cc2ccccc2)[C@H]2c3cc(C(=O)N4CCCC4)n(CC4CC4)c3C[C@H]2CN1C(=O)c1ccccc1, the z-score falls from 0.51 to -0.303.

Going from CC(C)C(=C=CC[C@@H](O)c1ccccc1OCCO)CCO to CC(C)(C)OC(=O)CC[C@]1(C(=O)NCC(O)CO)COC(c2ccc(OCCCO)cc2)=N1 (stereo partly drawn), the z-score rises from -0.902 to -0.665.

Molecule CCN(CC)c1ccc(N2CC=CC34O[C@@H]5/C=C\CCCOC(=O)C5[C@H]3C(=O)N(CCO)[C@@H]4C2=O)cc1 (stereo partly drawn) has a z-score of 0.0797.
